# The full ranking holds about 2,900 compounds; the median of “NF-kB SEAP reporter activity, fold change vs agonist alone” is about 0.99, and the highest 2% start at about 2.6. The full list was thinned out, with the highest values kept by preference.
# What was measured:
# [1] = tested on: RAW-Dual; assay: NF-kB SEAP reporter activity, fold change vs agonist alone; cytotoxicity flag (confluency mask): not cytotoxic; higher = enhanced NF-kB activity
# How it was run: (§1)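 Cytotoxic wells were those whose IncuCyte confluency was below 70% of agonist controls in both mask sets. The cells were RAW-Dual macrophages at 50,000 cells/well in DMEM on 384-well plates, dosed with 50 nL of library stock by pin tool, stimulated with a PRR agonist 1 h later, and kept at 37 °C, 5% CO2 for 20 hours. IRF and NF-κB reporter activity, as fold change over agonist-alone wells, came from supernatant read by QuantiLuc luminescence and QuantiBlue absorbance, respectively.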
# [2] = tested on: RAW-Dual; assay: NF-kB SEAP reporter activity, fold change vs agonist alone; higher = enhanced NF-kB activity; details: cytotoxicity flag (confluency mask): not cytotoxic
# How it was run: as §1
# [3] = agonist: ODN 1826 (TLR9) 0.5 ug/mL
# [4] = agonist: Pam2CSK4 (TLR2/6) 0.1 ug/mL
# [5] = agonist: Pam3CSK4 (TLR2/1) 0.1 ug/mL
# [6] = library stock concentration (final ~1000-fold dilution): 10 mM, agonist: Imiquimod (TLR7) […]
# [7] = library stock concentration (final ~1000-fold dilution): 10 mM, agonist: MPLA (TLR4) […]
smiles,measurement,setting,value
Cc1ccc(NCCN(C)CCNc2ccnc3cc(Cl)ccc23)c2c(=O)c3ccccc3sc12 (library stock concentration (final ~1000-fold dilution): 2 mM),NF-kB SEAP reporter activity,[1]; agonist: LPS (TLR4) 0.1 ug/mL,1.45
same,NF-kB SEAP reporter activity,[1]; [3],1.04
same,NF-kB SEAP reporter activity,[1]; [4],0.845
same,NF-kB SEAP reporter activity,[1]; [5],1.06
CCN(CCO)CCCC(C)Nc1ccnc2cc(Cl)ccc12.O=S(=O)(O)O (configuration not stated) (library stock concentration (final ~1000-fold dilution): 10 mM water),NF-kB SEAP reporter activity,[1]; agonist: LPS (TLR4) 0.1 ug/mL,1.41
same,NF-kB SEAP reporter activity,[1]; [3],0.252
same,NF-kB SEAP reporter activity,[1]; [4],0.864
same,NF-kB SEAP reporter activity,[1]; [5],0.763
Cc1cc2ncc(C(=O)NCC(C)(C)NCC(=O)N3CCCC3C#N)cn2n1 (configuration not stated) (library stock concentration (final ~1000-fold dilution): 10 mM),NF-kB SEAP reporter activity,[1]; agonist: LPS (TLR4) 0.1 ug/mL,1.57
same,NF-kB SEAP reporter activity,[1]; [3],0.997
same,NF-kB SEAP reporter activity,[1]; [4],0.911
same,NF-kB SEAP reporter activity,[1]; [5],0.96
Cc1cc2ncc(C(=O)NCC(C)(C)NCC(=O)N3CCCC3C#N)cn2n1 (configuration not stated),NF-kB SEAP reporter activity,[2]; [6],0.977
same,NF-kB SEAP reporter activity,[2]; [7],1.04
COc1ccccc1Nc1nc(-c2sc(NC(C)=O)nc2C)cs1,NF-kB SEAP reporter activity,[2]; [6],0.623
same,NF-kB SEAP reporter activity,[2]; [7],0.687
COc1ccccc1Nc1nc(-c2sc(NC(C)=O)nc2C)cs1 (library stock concentration (final ~1000-fold dilution): 10 mM),NF-kB SEAP reporter activity,[1]; agonist: LPS (TLR4) 0.1 ug/mL,0.496
same,NF-kB SEAP reporter activity,[1]; [3],0.464
same,NF-kB SEAP reporter activity,[1]; [4],0.318
same,NF-kB SEAP reporter activity,[1]; [5],0.245
CC(C)(OC1OC(CO)C(O)C(O)C1O)C1Cc2cc3ccc(=O)oc3cc2O1 (configuration not stated) (library stock concentration (final ~1000-fold dilution): 10 mM),NF-kB SEAP reporter activity,[1]; agonist: LPS (TLR4) 0.1 ug/mL,1.14
same,NF-kB SEAP reporter activity,[1]; [3],1.31
same,NF-kB SEAP reporter activity,[1]; [4],1.27
same,NF-kB SEAP reporter activity,[1]; [5],1.48
CC(C)(OC1OC(CO)C(O)C(O)C1O)C1Cc2cc3ccc(=O)oc3cc2O1 (configuration not stated),NF-kB SEAP reporter activity,[2]; [6],1.21
same,NF-kB SEAP reporter activity,[2]; [7],1.19
Cl.O=C1C2CCCCC2C(=O)N1CCCCN1CCN(c2nsc3ccccc23)CC1 (configuration not stated),NF-kB SEAP reporter activity,[2]; [7],0.868
Cl.O=C1C2CCCCC2C(=O)N1CCCCN1CCN(c2nsc3ccccc23)CC1 (configuration not stated) (library stock concentration (final ~1000-fold dilution): 10 mM),NF-kB SEAP reporter activity,[1]; agonist: LPS (TLR4) 0.1 ug/mL,0.671
same,NF-kB SEAP reporter activity,[1]; [3],0.536
same,NF-kB SEAP reporter activity,[1]; [4],0.848
same,NF-kB SEAP reporter activity,[1]; [5],0.888
Cc1n[nH]c2ccc(-c3cncc(OCC(N)Cc4ccccc4)c3)cc12 (configuration not stated) (library stock concentration (final ~1000-fold dilution): 10 mM),NF-kB SEAP reporter activity,[1]; agonist: LPS (TLR4) 0.1 ug/mL,0.198
same,NF-kB SEAP reporter activity,[1]; [3],0.962
same,NF-kB SEAP reporter activity,[1]; [4],0.447
same,NF-kB SEAP reporter activity,[1]; [5],1.01
Cc1n[nH]c2ccc(-c3cncc(OCC(N)Cc4ccccc4)c3)cc12 (configuration not stated),NF-kB SEAP reporter activity,[2]; [6],0.904
same,NF-kB SEAP reporter activity,[2]; [7],0.967
C=CC1(C)CC(OC(=O)CSCCN(CC)CC)C2(C)C(C)CCC3(CCC(=O)C32)C(C)C1O.O=C(O)/C=C/C(=O)O (configuration not stated) (library stock concentration (final ~1000-fold dilution): 10 mM),NF-kB SEAP reporter activity,[1]; agonist: LPS (TLR4) 0.1 ug/mL,1.37
same,NF-kB SEAP reporter activity,[1]; [3],0.712
same,NF-kB SEAP reporter activity,[1]; [4],0.821
same,NF-kB SEAP reporter activity,[1]; [5],0.841
C=CC1(C)CC(OC(=O)CSCCN(CC)CC)C2(C)C(C)CCC3(CCC(=O)C32)C(C)C1O.O=C(O)/C=C/C(=O)O (configuration not stated),NF-kB SEAP reporter activity,[2]; [7],1.13
O=C(/C=C/N1CC2CC1CN2c1ccccn1)c1ccccc1O (configuration not stated) (library stock concentration (final ~1000-fold dilution): 10 mM),NF-kB SEAP reporter activity,[1]; agonist: LPS (TLR4) 0.1 ug/mL,1.01
same,NF-kB SEAP reporter activity,[1]; [3],0.735
same,NF-kB SEAP reporter activity,[1]; [4],1.02
same,NF-kB SEAP reporter activity,[1]; [5],1.39
O=C(/C=C/N1CC2CC1CN2c1ccccn1)c1ccccc1O (configuration not stated),NF-kB SEAP reporter activity,[2]; [6],0.829
same,NF-kB SEAP reporter activity,[2]; [7],1.03
CCN(CC)CCCCC(NC(=O)C(CC(C)C)NC(=O)C(C)NC(=O)C(Cc1ccccc1)NC(=O)c1ccc(C(C)(C)C)cc1)C(=O)NC(CO)C(=O)OC (configuration not stated) (library stock concentration (final ~1000-fold dilution): 10 mM),NF-kB SEAP reporter activity,[1]; agonist: LPS (TLR4) 0.1 ug/mL,0.99
same,NF-kB SEAP reporter activity,[1]; [3],0.888
same,NF-kB SEAP reporter activity,[1]; [4],0.898
same,NF-kB SEAP reporter activity,[1]; [5],1.1
COC(=O)C(CCSC)NC(=O)c1ccc(NCC(N)CS)cc1-c1ccccc1.Cl (configuration not stated) (library stock concentration (final ~1000-fold dilution): 10 mM),NF-kB SEAP reporter activity,[1]; agonist: LPS (TLR4) 0.1 ug/mL,1.38
same,NF-kB SEAP reporter activity,[1]; [3],1.56
same,NF-kB SEAP reporter activity,[1]; [4],1.16
same,NF-kB SEAP reporter activity,[1]; [5],0.929
CCN(CC)CCCCC(NC(=O)C(CC(C)C)NC(=O)C(C)NC(=O)C(Cc1ccccc1)NC(=O)c1ccc(C(C)(C)C)cc1)C(=O)NC(CO)C(=O)OC (configuration not stated),NF-kB SEAP reporter activity,[2]; [6],1.08
same,NF-kB SEAP reporter activity,[2]; [7],0.945
COC(=O)C(CCSC)NC(=O)c1ccc(NCC(N)CS)cc1-c1ccccc1.Cl (configuration not stated),NF-kB SEAP reporter activity,[2]; [6],1.13
same,NF-kB SEAP reporter activity,[2]; [7],1.22
COC(=O)C(CC(C)C)NC(=O)c1ccc(NCC(N)CS)cc1-c1cccc2ccccc12.O=C(O)C(F)(F)F (configuration not stated) (library stock concentration (final ~1000-fold dilution): 10 mM),NF-kB SEAP reporter activity,[1]; agonist: LPS (TLR4) 0.1 ug/mL,3.82
same,NF-kB SEAP reporter activity,[1]; [3],2.38
same,NF-kB SEAP reporter activity,[1]; [4],1.5
same,NF-kB SEAP reporter activity,[1]; [5],2.19
COC(=O)C(CC(C)C)NC(=O)c1ccc(NCC(N)CS)cc1-c1cccc2ccccc12.O=C(O)C(F)(F)F (configuration not stated),NF-kB SEAP reporter activity,[2]; [6],1.25
same,NF-kB SEAP reporter activity,[2]; [7],2.31
C=C(C)C1CCC2(C(=O)OC3OC(COC4OC(CO)C(OC5OC(C)C(O)C(O)C5O)C(O)C4O)C(O)C(O)C3O)CCC3(C)C(CCC4C5(C)CCC(OC6OCC(O)C(O)C6OC6OC(C)C(O)C(O)C6O)C(C)(CO)C5CCC43C)C12 (configuration not stated),NF-kB SEAP reporter activity,"[2]; library stock concentration (final ~1000-fold dilution): 2 mM, agonist: Imiquimod (TLR7) […]",0.946
same,NF-kB SEAP reporter activity,"[2]; library stock concentration (final ~1000-fold dilution): 2 mM, agonist: MPLA (TLR4) […]",1.07
C=C(C)C1CCC2(C(=O)OC3OC(COC4OC(CO)C(OC5OC(C)C(O)C(O)C5O)C(O)C4O)C(O)C(O)C3O)CCC3(C)C(CCC4C5(C)CCC(OC6OCC(O)C(O)C6OC6OC(C)C(O)C(O)C6O)C(C)(CO)C5CCC43C)C12 (configuration not stated) (library stock concentration (final ~1000-fold dilution): 2 mM),NF-kB SEAP reporter activity,[1]; agonist: LPS (TLR4) 0.1 ug/mL,1
same,NF-kB SEAP reporter activity,[1]; [3],1.09
same,NF-kB SEAP reporter activity,[1]; [4],1.17
same,NF-kB SEAP reporter activity,[1]; [5],1.16

# Source: the supplement of paper PMC10037445
